According to paper PMC5700166:

These sequences were tested against T1, GST-Nv-NF-kB (Ser allele) (Nematostella vectensis, UniProt A7UNT2 2-411) (assay: protein-binding microarray (PBM); PBM: ~300 nM protein, 6 mM HEPES pH 7.8, 80 mM KCl, 0.5 mM EDTA, 0.5 mM EGTA, 6% glycerol, 35 ng/ul poly-dIdC, 1% milk, 1 h, room temperature; Ap Aiptasia and Nv Nematostella (sea anemones) / Co Capsaspora / Aq Amphimedon (sponge) / Dm Drosophila / Hu human; RHD is the Rel homology domain; high values mean tight binding). Conditions: dsDNA, one strand shown.
T1 sequence: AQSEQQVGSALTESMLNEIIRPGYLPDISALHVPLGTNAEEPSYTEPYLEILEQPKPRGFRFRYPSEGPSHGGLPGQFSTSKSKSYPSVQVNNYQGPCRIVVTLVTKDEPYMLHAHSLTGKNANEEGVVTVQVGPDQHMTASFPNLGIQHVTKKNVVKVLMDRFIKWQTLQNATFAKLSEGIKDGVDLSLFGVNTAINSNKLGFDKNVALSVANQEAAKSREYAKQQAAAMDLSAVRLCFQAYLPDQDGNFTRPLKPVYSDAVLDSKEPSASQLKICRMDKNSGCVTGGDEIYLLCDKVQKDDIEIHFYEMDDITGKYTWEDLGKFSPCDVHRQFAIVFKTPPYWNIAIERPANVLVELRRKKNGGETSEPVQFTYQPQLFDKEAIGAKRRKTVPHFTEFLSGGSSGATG
With “CCGATTAACATCAAAACTTCCCATGATGTTAATCGGGTCTTGATTCGCTTGACGCTGCTG” the binding signal was 3.45 z-score. Sequence “CCGATTAACATCAGGGAAAACCATGATGTTAATCGGGTCTTGATTCGCTTGACGCTGCTG” has a binding signal of 6.37 z-score. “CCGATTAACATCAGATTTCCCACTGATGTTAATCGGGTCTTGATTCGCTTGACGCTGCTG” was tested, and the binding signal was 3.83 z-score.

These sequences were tested against GST-Hu-p50 (Homo sapiens, UniProt P19838 7-356) in the same assay as above. Conditions: dsDNA, one strand shown.
Sequence of GST-Hu-p50 (P19838 7-356): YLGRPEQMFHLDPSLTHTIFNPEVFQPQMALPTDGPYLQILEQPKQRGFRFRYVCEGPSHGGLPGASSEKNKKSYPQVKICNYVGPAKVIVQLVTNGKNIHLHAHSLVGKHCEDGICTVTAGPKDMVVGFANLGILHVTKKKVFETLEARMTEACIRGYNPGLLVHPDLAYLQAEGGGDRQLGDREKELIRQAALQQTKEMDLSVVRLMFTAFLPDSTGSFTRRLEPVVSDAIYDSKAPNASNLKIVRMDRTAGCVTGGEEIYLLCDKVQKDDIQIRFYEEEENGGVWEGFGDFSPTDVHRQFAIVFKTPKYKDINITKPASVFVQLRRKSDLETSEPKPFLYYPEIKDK
With “CCGATTAACATCAAGGGGTCCCCTGATGTTAATCGGGTCTTGATTCGCTTGACGCTGCTG” the binding signal was 3.06 z-score. With “CCGATTAACATCAGGGAAAGAACTGATGTTAATCGGGTCTTGATTCGCTTGACGCTGCTG” the binding signal was 2.37 z-score. Work on “CCGATTAACATCAAAGAAGCCCCTGATGTTAATCGGGTCTTGATTCGCTTGACGCTGCTG” yielded a binding signal of 5.02 z-score. Sequence “CCGATTAACATCATTGTCCCTTCTGATGTTAATCGGGTCTTGATTCGCTTGACGCTGCTG” has a binding signal of 1.99 z-score. “CCGATTAACATCACCGAATTTGGTGATGTTAATCGGGTCTTGATTCGCTTGACGCTGCTG” gave a binding signal of 2.09 z-score. “CCGATTAACATCAGGGACTCACCTGATGTTAATCGGGTCTTGATTCGCTTGACGCTGCTG” was tested, and the binding signal was 3 z-score. Work on “CCGATTAACATCAGGGGAATGACTGATGTTAATCGGGTCTTGATTCGCTTGACGCTGCTG” yielded a binding signal of 4.83 z-score. Sequence “CCGATTAACATCAGGGGGGGCACTGATGTTAATCGGGTCTTGATTCGCTTGACGCTGCTG” has a binding signal of 3.87 z-score. With “CCGATTAACATCAGTCCCTAAGCTGATGTTAATCGGGTCTTGATTCGCTTGACGCTGCTG” the binding signal was 2.51 z-score. With “CCGATTAACATCAGGATTGCCCCTGATGTTAATCGGGTCTTGATTCGCTTGACGCTGCTG” the binding signal was 3.69 z-score. “CCGATTAACATCAGGGAAAAAACTGATGTTAATCGGGTCTTGATTCGCTTGACGCTGCTG” showed a binding signal of 4.02 z-score. Work on “CCGATTAACATCACGGGTTTCCCTGATGTTAATCGGGTCTTGATTCGCTTGACGCTGCTG” yielded a binding signal of 3.17 z-score. Work on “CCGATTAACATCAATTCCCAAGGTGATGTTAATCGGGTCTTGATTCGCTTGACGCTGCTG” yielded a binding signal of 2.13 z-score. Sequence “CCGATTAACATCACAAAACTCCCTGATGTTAATCGGGTCTTGATTCGCTTGACGCTGCTG” has a binding signal of 4.95 z-score. In the case of “CCGATTAACATCAAAAACACCCCTGATGTTAATCGGGTCTTGATTCGCTTGACGCTGCTG”, the binding signal was 4.99 z-score. Sequence “CCGATTAACATCAGGGCTTTACCTGATGTTAATCGGGTCTTGATTCGCTTGACGCTGCTG” has a binding signal of 2.02 z-score. With “CCGATTAACATCAGGAGTACCCCTGATGTTAATCGGGTCTTGATTCGCTTGACGCTGCTG” the binding signal was 2.81 z-score. “CCGATTAACATCAAAGTACCCCCTGATGTTAATCGGGTCTTGATTCGCTTGACGCTGCTG” was tested, and the binding signal was 4.53 z-score. Work on “CCGATTAACATCAAAAATTCCGGTGATGTTAATCGGGTCTTGATTCGCTTGACGCTGCTG” yielded a binding signal of 3.12 z-score. Sequence “CCGATTAACATCACTAAAATCCCTGATGTTAATCGGGTCTTGATTCGCTTGACGCTGCTG” has a binding signal of 3.2 z-score. With “CCGATTAACATCAGGGAACTACCTGATGTTAATCGGGTCTTGATTCGCTTGACGCTGCTG” the binding signal was 3.92 z-score. “CCGATTAACATCAAAAAGTTCCCTGATGTTAATCGGGTCTTGATTCGCTTGACGCTGCTG” gave a binding signal of 4.09 z-score. “CCGATTAACATCAGGAATCTACCTGATGTTAATCGGGTCTTGATTCGCTTGACGCTGCTG” gave a binding signal of 2.27 z-score. “CCGATTAACATCACGGAAACCCCTGATGTTAATCGGGTCTTGATTCGCTTGACGCTGCTG” showed a binding signal of 4.6 z-score. Work on “CCGATTAACATCAGGGGTCCCCATGATGTTAATCGGGTCTTGATTCGCTTGACGCTGCTG” yielded a binding signal of 2.54 z-score. “CCGATTAACATCACCCGCTTTATTGATGTTAATCGGGTCTTGATTCGCTTGACGCTGCTG” was tested, and the binding signal was 1.46 z-score. For “CCGATTAACATCAAGGAATTTCCTGATGTTAATCGGGTCTTGATTCGCTTGACGCTGCTG”, the binding signal was 1.48 z-score. “CCGATTAACATCACAAACTTCCCTGATGTTAATCGGGTCTTGATTCGCTTGACGCTGCTG” gave a binding signal of 2.88 z-score. With “CCGATTAACATCAAAAATTGCCCTGATGTTAATCGGGTCTTGATTCGCTTGACGCTGCTG” the binding signal was 2.11 z-score. In the case of “CCGATTAACATCACAACACCCCCTGATGTTAATCGGGTCTTGATTCGCTTGACGCTGCTG”, the binding signal was 4.62 z-score. With “CCGATTAACATCAAATTCCCAGATGATGTTAATCGGGTCTTGATTCGCTTGACGCTGCTG” the binding signal was 2.58 z-score. “CCGATTAACATCAATTCCCGTACTGATGTTAATCGGGTCTTGATTCGCTTGACGCTGCTG” was tested, and the binding signal was 1.41 z-score. For “CCGATTAACATCACGGAATACCCTGATGTTAATCGGGTCTTGATTCGCTTGACGCTGCTG”, the binding signal was 3.41 z-score. Sequence “CCGATTAACATCAACGCCCCCCCTGATGTTAATCGGGTCTTGATTCGCTTGACGCTGCTG” has a binding signal of 4.25 z-score. “CCGATTAACATCAGGGGAGTTAATGATGTTAATCGGGTCTTGATTCGCTTGACGCTGCTG” showed a binding signal of 3.74 z-score. Sequence “CCGATTAACATCAAGGGATCCCCTGATGTTAATCGGGTCTTGATTCGCTTGACGCTGCTG” has a binding signal of 5.23 z-score. Work on “CCGATTAACATCAGGGGGTGTTATGATGTTAATCGGGTCTTGATTCGCTTGACGCTGCTG” yielded a binding signal of 5.17 z-score. Work on “CCGATTAACATCAAAACTTCCCATGATGTTAATCGGGTCTTGATTCGCTTGACGCTGCTG” yielded a binding signal of 2.96 z-score. For “CCGATTAACATCAGGGAAAACCATGATGTTAATCGGGTCTTGATTCGCTTGACGCTGCTG”, the binding signal was 4.01 z-score. Sequence “CCGATTAACATCAGATTTCCCACTGATGTTAATCGGGTCTTGATTCGCTTGACGCTGCTG” has a binding signal of 2.99 z-score.
